Compounds with a hit are over-represented: about 12% of the library has one in this group of screens.
BAZ2B block = blocks human BAZ2B | hit rate 4.4% among 360,000 | AlphaScreen BAZ2B-H3K14Ac peptide displacement | AID 504333 | Potency, µM (doses to about 114 µM), inactives show at the highest dose activity change, negative = inhibition, usual class: inhibitors | Q9UIF8; also: % is scaled to controls: 0 for no effect and ±100 for the full control effect; nearly all actives have a fitted effect of over 60% in size
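Protein-peptide AlphaScreen: BAZ2B 50 nM, b-H3K14Ac 50 nM, 1x PBS pH 7.4 + 0.01% Tween-20. Preincubation 30 min RT; cpd 30 min RT (top 110 uM); beads 20 min RT, light-protected.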
JMJD2A Tudor = inhibitors of human JMJD2A Tudor domain; AlphaScreen JMJD2A-Tudor / H3K4me3 peptide binding; O75164; hit rate 4.4% among 390,000; Potency, µM (titrated, usually from 114 µM), without a hit: at the highest dose activity change, negative = inhibition, actives largely listed as inhibitors; AID 504339; also: % is scaled to controls: 0 for no effect and ±100 for the full control effect; nearly all actives have a fitted effect of over 50% in size
G9a block = inhibitors of human histone lysine methyltransferase G9a; Q96KQ7; G9a H3K9 monomethylation, AlphaScreen, 2 h; Potency, µM (highest dose often 102 µM), for the others: top-dose activity, negative = inhibition, hits mostly inhibitors; hit rate 8.8% among 350,000; AID 504332; also: % is scaled to controls: 0 for no effect and ±100 for the full control effect; nearly all actives have a fitted effect of over 75% in size
Target sequence (Q96KQ7 913-1193 limits assumed): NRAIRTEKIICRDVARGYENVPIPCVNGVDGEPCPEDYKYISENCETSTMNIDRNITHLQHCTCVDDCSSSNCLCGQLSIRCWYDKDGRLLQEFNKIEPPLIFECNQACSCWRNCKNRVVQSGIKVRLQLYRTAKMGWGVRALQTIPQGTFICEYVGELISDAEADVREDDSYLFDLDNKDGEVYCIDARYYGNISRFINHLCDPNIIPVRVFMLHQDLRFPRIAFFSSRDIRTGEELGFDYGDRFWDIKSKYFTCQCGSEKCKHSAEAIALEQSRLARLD
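G9a (20 nM) was preincubated 15 min with compound, then reacted 2 h at room temperature with 500 nM biotin-H3K9 peptide and 20 µM SAM. Monomethyl-H3K9 detected by AlphaScreen using anti-H3K9me1 antibody.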
HP1b chromo inh = inhibitors of HP1-beta chromodomain binding to methylated histone tails. AlphaScreen HP1-beta / biotin-H3K9me3 peptide binding. hit rate 0.56% among 390,000. P83916. AID 540317. Potency, µM (series often up to 114 µM), for inactives: top-dose activity change, negative = inhibition, hits mostly inhibitors; also: nearly all actives have a fitted effect of over 70% in size
Target sequence (P83916 whole entry, looked up): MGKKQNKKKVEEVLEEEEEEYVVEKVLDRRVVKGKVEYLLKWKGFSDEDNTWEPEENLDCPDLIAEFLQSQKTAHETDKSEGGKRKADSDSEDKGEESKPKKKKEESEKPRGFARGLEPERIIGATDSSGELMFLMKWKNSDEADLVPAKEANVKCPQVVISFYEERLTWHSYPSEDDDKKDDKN
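HP1-beta protein (50 nM final) preincubated 30 min at room temperature with biotinylated H3(1-18)K9me3 peptide (50 nM) in PBS pH 7.4, 0.01% Tween-20, then compound added for 30 min. AlphaScreen streptavidin donor/nickel chelate acceptor beads (10 ug/mL final), 30 min dark, luminescence read.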
Sfp inh = blocks B. subtilis Sfp PPTase activity; Biochemical Sfp PPTase activity, qHTS; hit rate 3.5% among 310,000; AID 1490; Potency, µM, without a hit: largest response in the series, negative = inhibition, hits mostly inhibitors;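 also: the enzyme is Sfp with the accession as filed and its product quenches rhodamine fluorescence; 0% = enzyme reaction without inhibitor and -100% = no enzyme wells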
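Fluorescence-quenching assay: 15 nM Sfp-PPTase preincubated 15 min at room temperature with compound, then 5 uM rhodamine-CoA and 12.5 uM BHQ-2-labelled YbbR peptide added. Fluorescence (ex 525/em 598 nm) read at start and after 30 min; difference gives rate.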
* hit, by the source's call; ? = inconclusive; nt = no result given; ! = not confirmed by another sample; [ ] = remark or other dose. Calls follow the shape of the dose curve; as a rule, active = well fitted curve in the direction sought with a large enough effect; inconclusive = small, poorly fitted or top-dose-only effect, or another doubt; inactive = no such curve, though single readings can be large; an effect the other way counts as inactive or inconclusive. Potency is read from the fitted curve at half-maximal effect.

SMILES	BAZ2B block	JMJD2A Tudor	G9a block	HP1b chromo inh	Sfp inh
COCC(=O)N1CCC[C@@]2(CCN(c3ccncc3)C2)C1	nt	nt	3.0%[12.7 µM]	nt	20.9%
CCN1CCCC1CNC(=O)c1cc(OC)c(OC)c(OC)c1 (configuration not stated)	11.4%	4.9%	-5.2%[59 µM]	28.5%	13.2%
CC(C)Oc1ccc(C(=O)/C=C2/C(=O)Nc3ccccc32)cc1	?	?	39.8µM*	-4.4%	-21.2%
CC(=O)c1ccc(N(CC(=O)NC2CCCCC2)C(=O)CNC(=O)c2ccco2)cc1	-3.9%	-6.2%	21.3%	2.7%	4.2%
COc1ccc(Cl)cc1NC(=O)c1cc2c(=O)n3ccccc3nc2s1	-32.4%	-32.4%	-43.8%[59 µM]	35.3%	nt
CC1(C)Cc2c(ccc3ccccc23)/C(=C/C#N)N1	-11.9%	?	50.1µM*	-10.7%	-23.9%
CCOC(=O)OCC1OC(C#Cc2ccc(C)cc2C)C=CC1OC(=O)OCC (configuration not stated)	nt	nt	nt	nt	20.2%
COc1ccccc1CCNC(=O)Cc1c(C)c2c(cc(C)c3c(C)coc32)oc1=O	-0.4%	-26.1%	-27.7%[59 µM]	14.8%	nt
CCOC(=O)c1c(=O)n(O)c2ccc(C)cc2[n+]1[O-]	?	89.1µM*	50.1µM*	-0.6%	-10.2%
CCCCOc1ccc(S(=O)(=O)Nc2ccc(-c3ccc(N4CCC(C)CC4)nn3)cc2)cc1	-12.9%	-22.0%	-23.4%[59 µM]	7.0%[57 µM]	nt
CC[n+]1c(C)n(-c2ccccc2)c2ccc(C(=O)OC)cc21	?	-1.9%	nt	27.5%	9.7%
O=C(O)c1ccc2c(c1)C(=O)/C(=C\c1ccco1)C2=O	35.5µM*	25.1µM*	8.91µM*	?	22.4µM*
Cn1c(CNC(=O)c2ccccc2)nnc1SCC(=O)Nc1nccs1	-12.0%	11.2µM*	-0.5%	-11.7%	5.9%
Cc1ccc(C(=O)CC(c2cccs2)S(=O)(=O)c2ccc(C)cc2)cc1 (configuration not stated)	-4.8%	2.1%	-28.1%[59 µM]	17.3%	1.8%
CCCNC(=O)c1ccc(C2SCC(=O)N2CCc2ccccc2)cc1 (configuration not stated)	2.3%	-15.9%	44.7µM*	17.8%	-0.7%
CC(=O)c1cc(F)c(N2CCN(C(=O)Cc3ccccc3)CC2)cc1C	56.2µM*	-5.4%	?	36.4%	6.1%
Cn1cccc1/C=C1\SC(=S)N(Nc2ccccc2)C1=O	20µM*	?	nt	?	-23.2%
CCOCc1[nH]c(=S)[nH]c(=O)c1Cc1ccc(OCC(C)C)cc1	-0.6%	50.1µM*	-41.5%	-15.7%	8.9%
CCOC(=O)c1c(NC(=O)COc2cccc(C)c2C)sc2c1CCCCC2	1.6%	-11.4%	11.2µM*	-10.6%	nt
COc1cccc(/C=C2/CCC(CN(C)C)C2=O)c1 (configuration not stated)	nt	79.4µM*	nt	?	nt
Cc1ccc(OCC(=O)O)c(O)c1	nt	?	nt	17.6%	nt
Oc1ccc2[nH]cnc2c1CN1CCCCC1	11.4%	4.1%	5.62µM*	23.7%	-18.3%
COc1ccc(-n2c(Cc3cccn3C)nnc2SCC(N)=O)cc1	-13.2%	-21.1%	50.1µM*	43.9%	?
CCc1ccccc1NC(=O)CSc1nc2c(oc3ccccc32)c(=O)n1-c1ccccc1F	2.6%	-10.9%	2.2%[59 µM]	17.9%	nt
COc1ccc(NC(=O)CN(C)C(=O)c2cn(-c3ccccc3)nc2-c2ccc(F)cc2)cc1	-3.2%	-12.8%	-17.3%[12.7 µM]	9.1%	nt
SMILES	BAZ2B block	JMJD2A Tudor	G9a block	HP1b chromo inh	Sfp inh
COc1ccccc1C(=O)NC(=O)COC(=O)c1ccc([N+](=O)[O-])cc1	10.9%	-2.7%	0.0%[59 µM]	28.9%	nt
CC1CCc2c(sc(NC(=O)c3nc4ncccn4n3)c2C#N)C1 (configuration not stated)	-24.8%	?	3.16µM*	?	22.4µM*
COc1ccc(-n2c(Cc3cccn3C)nnc2SCC(=O)N2CCCC2)cc1	-5.9%	-21.4%	44.7µM*	38.6%	-19.5%
CCOC(=O)C1CCCCN1Cc1cccc(Oc2ccccc2)c1 (configuration not stated)	62.8%	65.1%	52.6%	107.3%	7.4%
COc1ccc2[nH]c(C(=O)O)c(NS(=O)(=O)c3ccc(F)cc3)c2c1	-18.8%	-15.8%	?	45.3%	10.2%
O=C(O)C1CSC(c2coc3ccccc3c2=O)N1 (configuration not stated)	50.1µM*	25.1µM*	?	?	44.7µM*
Cc1cc(C)cc(OCC(=O)NNC(=S)NC(=O)C2CC2)c1	4.2%	-33.8%	20µM*	25.1%	24.5%
COc1cc(/C=C(\C#N)C(=O)N2CCc3ccccc32)ccc1O	?	?	28.2µM*	-5.4%	-15.7%
COC(=O)c1c(-c2cccs2)csc1NC(=O)c1cc(OC)c(OC)c(OC)c1	?	89.1µM*	?	?	nt
O=C(N/N=C/c1ccco1)C1CC1	-2.4%	-3.4%	-9.6%[59 µM]	39.0%	-35.2%
COc1ccc(Nc2ccc(S(=O)(=O)N3CCCCC3)cc2[N+](=O)[O-])cc1OC	10µM*	?	7.08µM*	?	3.7%
CC(=O)c1ccc2noc(-c3ccccc3)c2c1	-16.2%	0.0%	nt	72.0%	-11.6%
O=C(N/N=C/c1ccco1)C1CC1c1ccccc1 (configuration not stated)	50.1µM*	?	-19.9%	?	-1.9%
O=c1[nH]c2ccc(NC(=S)Nc3ccccc3)cc2[nH]1	13.8%	-9.0%[57.1 µM]	44.7µM*	-14.3%	?
O=C(NCc1cccs1)c1ccc(CSc2nc3ccncc3n2Cc2ccccc2F)cc1	18.9%	-24.4%	-0.4%[59 µM]	68.7%	nt
O=C(N/N=C1/C[C@@H](O)[C@@H](O)[C@@H]2[C@@H]3C(=O)N(Cc4ccccc4)C(=O)[C@H]3CC[C@@H]12)OCc1ccccc1	nt	nt	nt	nt	6.0%
COc1ccc(CCNc2oc(COc3ccc(Cl)cc3)nc2C#N)cc1OC	20µM*	?	?	-20.8%	nt
CC(C)(C)n1[nH]c2c3c(ccc2c1=O)C(=O)c1ccccc1C3=O	-9.8%	-21.4%	?	17.8%	15.2%
Cn1nnnc1SCC(=O)c1ccc(Br)s1	0.5%	-16.0%	nt	39.3%	-48.8%
CC(C)(C)OC(=O)[C@H](CCCCN)NC(=O)c1nc[nH]c1C(=O)NCCCCCN	?	-21.5%	-10.1%[12.7 µM]	1.0%	nt
CC(Sc1nnnn1C)C(=O)NC1CCCC1 (configuration not stated)	nt	-15.1%	nt	15.4%	nt
CCN1CCCC1Cn1c(-c2ccccc2)nc2c(NCc3ccccc3)nc(C)nc21 (configuration not stated)	nt	nt	nt	nt	11.1%
Cc1[nH]c2ccccc2c1/C=N/Nc1ccc([N+](=O)[O-])cc1	?	-28.3%	8.91µM*	?	-12.1%
COc1ccc(C2CC(c3ccccc3)Oc3c(C)ccc(C)c32)cc1 (configuration not stated)	nt	20.7%	nt	50.1%	-24.9%
COc1ccccc1NS(=O)(=O)c1cc(NC(=O)CC(C)(C)C)ccc1N1CCOCC1	-17.7%	-9.0%[11.4 µM]	-3.1%	33.1%	9.6%

Screens: PubChem BioAssay, National Center for Advancing Translational Sciences (NCATS)
